Our source for the outcome and Potency values is PubChem BioAssay (NCATS).

Experiment [1] is described as follows: HPAF-II 24hr Apoptosis Induction qHTS against the NCATS CANVASS Library (AID 1347356). Conditions: HPAF-II caspase-3/7 Caspase-Glo luminescence; series mostly up to 46.1 µM. In outline:
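Cells seeded at 500 per well, then compounds pin-transferred in an 11-point concentration series. After 24 hours at 37 degrees C, Caspase-Glo 3/7 was added and luminescence measured following 15 min at room temperature.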
Background: qHTS replaces the single test concentration by a dilution series.

A short description of experiment [2]: HEK293 18hr Apoptosis Induction qHTS against the NCATS CANVASS Library (AID 1347357). The following applies: HEK293 caspase-3/7 Caspase-Glo luminescence; series mostly up to 46.1 µM. In outline: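 HEK293 cells (500/well, DMEM + 10% FBS) treated with an 11-point series for 18 h at 37 degrees C. Caspase-3/7 activity read by Caspase-Glo luminescence after 15 min at room temperature.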

The nature of experiment [3]: HEK293 24hr Apoptosis Induction qHTS against the NCATS CANVASS Library (AID 1347359). The following applies: HEK293 caspase-3/7 activation, Caspase-Glo luminescence; series mostly up to 46.1 µM. In outline:
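HEK293 cells, 500 per well, exposed to an 11-point compound series for 24 hours at 37 degrees C. Caspase 3/7 activity read by Caspase-Glo luminescence (DEVD substrate) after 15 min at room temperature.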

Experiment [4] can be described thus: HPAF-II 18hr Apoptosis Induction qHTS against the NCATS CANVASS Library (AID 1347360). The following applies: HPAF-II caspase-3/7 luminescence; series mostly up to 46.1 µM. In outline:
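HPAF-II cells at 500/well were exposed for 18 h at 37 C to an 11-point compound series. Caspase-3/7 activity was read by Caspase-Glo luminescence after 15 min at RT.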

For experiment [5], the system named is NAD(P)H diaphorase (Clostridium kluyveri). In words: Diaphorse counterscreen qHTS: Assay Interference Panel against the NCATS CANVASS Library (AID 1347362). Conditions: Diaphorase enzyme, resazurin to resorufin fluorescence; series mostly up to 57.5 µM. In outline:
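Clostridium kluyveri diaphorase in PBS + 0.01% Tween-20 preincubated 15 min with compounds. Resazurin and NADH then added for 5 min at room temperature in the dark; resorufin fluorescence read (ex 525, em 598).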
On the technique in general: A counterscreen serves to expose hits that act by an unwanted route or on another target.

Experiment [6] addresses Luciferin 4-monooxygenase (Photinus pyralis) (UniProt P08659). As to the kind of experiment: Firefly luciferase counterscreen qHTS: Assay Interference Panel against the NCATS CANVASS Library (AID 1347363). The following applies: purified firefly luciferase, luminescence inhibition, 5 min; series mostly up to 57.5 µM. In outline:
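Purified P. pyralis luciferase (0.04 ug/mL, 4x reagent) added to Tris-acetate buffer with 0.013 mM D-luciferin, 0.013 mM ATP and 13.3 mM Mg-acetate; compounds preincubated 15 min, then luminescence read after 5 min, RT.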

The nature of experiment [7]: KB-3-1 Cancer Cell Toxicity qHTS against the NCATS CANVASS Library (AID 1347366). Further: nearly all actives have a fitted effect of over 75% in size. Further: potency means the concentration at half of the fitted maximal effect. Conditions: KB-3-1 viability, CellTiter-Glo luminescence, 72 h; series mostly up to 46.1 µM. In outline: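 KB-3-1 cells (500/well) in DMEM with 10% FBS were exposed to compounds for 72 h at 37C. Viability was read by CellTiter-Glo luminescence.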
A short description of experiment [8]: qHTS for ATAD5 Agonist screened against the NCATS CANVASS Library (AID 1347367).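 Further: luciferase reporter driven by ATAD5 which rises upon DNA damage.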 Conditions: HEK293T ATAD5-luciferase reporter, luminescence, 16 h; series mostly up to 46.1 µM. In outline:
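Luciferase reporter under ATAD5 control, stably integrated in HEK293T cells (2000/well). Compounds (11 points) incubated 16 h at 37C; viability read first by CellTiter-Fluor, then luminescence reporting ATAD5 activation. MMS positive control.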

A short description of experiment [9]: G06 Cancer Cell Toxicity qHTS against the NCATS CANVASS Library (AID 1347368). Further: nearly all actives have a fitted effect of over 60% in size. Conditions: G06 dog glioma cells, viability ATP luminescence, 72 h; series mostly up to 46.1 µM. In a few lines:
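Cells were plated at 500 per well, then compounds were added over an 11-point range. After 72 hr at 37C, CellTiterGlo was added and luminescence measured as ATP content.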

Experiment [10] in a line: MCF7 Cancer Cell Toxicity qHTS against the NCATS CANVASS Library (AID 1347369). Further: potency means the concentration at half of the fitted maximal effect. The following applies: MCF7 viability, ATP luminescence (CellTiter-Glo), 72 h; series mostly up to 46 µM. In outline:
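MCF7 cells (500/well) were exposed 72 h at 37 °C to compounds in an 11-point series. Viability was read as ATP content by CellTiterGlo luminescence.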

A short description of experiment [11]: qHTS for ATAD5 Antagonist screened against the NCATS CANVASS Library (AID 1347370). Further: nearly all actives have a fitted effect of over 65% in size. Further: potency means the concentration at half of the fitted maximal effect. The following applies: HEK293T-ATAD5-luc, 5-FUrd stimulated, luminescence, 16 h; series mostly up to 46.1 µM. In outline: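 Compounds (11-point) co-dosed with 10 µM 5-FUrd for 16 h at 37 °C onto HEK293T-ATAD5 luciferase reporter cells. Viability measured by CellTiter-Fluor fluorescence, then ATAD5 reporter signal by luminescence.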

Experiment [12] is described as follows: J3T Cancer Cell Toxicity qHTS against the NCATS CANVASS Library (AID 1347371). Further: potency means the concentration at half of the fitted maximal effect. The following applies: J3T dog glioma viability, ATP luminescence, 72 h; series mostly up to 46.1 µM. In outline:
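Luminescence from CellTiterGlo, reporting cellular ATP, serves as the viability measure after 72 hr compound treatment of J3T canine glioma cells seeded at 500 cells/well.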

Experiment [13] concerns the target Nuclear receptor subfamily 1 group I member 3 (Homo sapiens) (UniProt Q14994). In words: qHTS for Constitutive Androstane Receptor (CAR) Antagonist screened against the NCATS CANVASS Library (AID 1347372).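 Further: cells stimulated with 50 nM CITCO agonist so inhibition reflects antagonism.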 Conditions: HepG2-hCAR-CYP2B6 luciferase, CITCO-stimulated antagonist mode; series mostly up to 46.1 µM. In a few lines:
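Luminescence readout (ONE-Glo, 30 min RT) of CYP2B6-2.2kb reporter in HepG2-hCAR cells after 24hr, 37C treatment with compound against 50 nM CITCO; CellTiter-Fluor viability read beforehand.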

For experiment [14] the target is unchanged. As to the kind of experiment: qHTS for Constitutive Androstane Receptor (CAR) Agonist screened against the NCATS CANVASS Library (AID 1347373).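 Further: every well also contained 1.5 µM PK11195 alongside the test compound.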 The following applies: HepG2-hCAR-CYP2B6 luciferase reporter, ONE-Glo luminescence; series mostly up to 46.1 µM. In a few lines: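 Cells were plated and allowed to attach for 4hr, then dosed with compound in an 11-point series alongside 1.5uM PK11195. After 24hr at 37C, viability was measured fluorometrically and CAR-driven CYP2B6 reporter luminescence was recorded.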

A short description of experiment [15]: 10-beta competent E. coli microbial cell viability qHTS against the NCATS CANVASS Library (AID 1347376). Conditions: E. coli 10-beta viability, BacTiter-Glo ATP luminescence, overnight; series mostly up to 46.1 µM. In outline:
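Bacterial suspension diluted to 0.2 OD was dosed with compounds, 11-point series, then held overnight at 37C. BacTiter-Glo reagent was added, and after 20 min at room temperature ATP-dependent luminescence was measured.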

Experiment [16] can be described thus: qHTS for H2AX Agonists against the NCATS CANVASS Library (AID 1347378). Further: potency means the concentration at half of the fitted maximal effect. Conditions: CHO-K1 H2AX phosphorylation, HTRF TR-FRET, 3 h; series mostly up to 76.9 µM. In outline: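 CHO-K1 cells (1000/well, overnight at 37C) exposed to compounds at several concentrations for 3 hr at 37C, 0.76% DMSO final. Lysates read by TR-FRET (phospho-H2AX S139 Eu-cryptate antibody / H2AX-d2 antibody) after 24 hr at room temperature; 665/615 nm ratio.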

A short description of experiment [17]: qHTS for Inflammasome Signaling Inhibitors: IL-1-beta AlphaLISA screen against the NCATS CANVASS Library (AID 1347379).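 Further: human THP-1 cells primed with LPS then triggered with ATP.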 Conditions: THP-1 LPS/ATP, IL-1B AlphaLISA secretion, 16 h; series mostly up to 57.5 µM. In a few lines: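 Secreted IL-1B from human THP-1 cells quantified by AlphaLISA 16 hr after compound addition (final up to 57.5 uM). A 1 hr compound pretreatment preceded inflammasome activation with 250 ng/mL LPS plus 1.25 mM ATP (final).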

Experiment [18] in a line: Inflammasome Signaling qHTS Counterscreen: IL-1-beta AlphaLISA counterscreen against the NCATS CANVASS Library (AID 1347381).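 Further: cell-free check with purified IL-1β in medium and no THP-1 cells.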 The following applies: Purified IL-1beta AlphaLISA signal interference counterscreen; series mostly up to 57.5 µM. In outline:
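Purified IL-1-beta (4 pg/well) + compound, 11-pt conc. series; acceptor beads 6 ug/mL + biotin-Ab 0.6 nM final, 1 h RT; SA-donor 24 ug/ml final, 30 min dark RT; read ex 680/em 615.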

A short description of experiment [19]: Cytotoxicity qHTS for assessment of Hepg2 cells membrane integrity screened against the NCATS CANVASS Library (AID 1347387). Conditions: HepG2 LDH release (CytoTox-ONE) fluorescence, 5 h; series mostly up to 46.1 µM. In outline:
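Cells were seeded at 2000 per well and left overnight to attach. Compounds were pin-transferred to give 0.59 nM - 46 uM in an 11-point series and incubated 5 hr at 37C. CytoTox-ONE reagent was added and, after 10 min at room temperature, fluorescence (ex 560, em 590 nm) was read.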

Experiment [20] can be described thus: Viability qHTS for inhibitors of the SERCaMP assay screened against the NCATS CANVASS Library (AID 1347400). Further: nearly all actives have a fitted effect of over 70% in size. The following applies: SH-SY5Y SERCaMP cells viability, CellTiter-Glo, 48 h; series mostly up to 92.2 µM. In a few lines: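 Seed SH-SY5Y-GLuc SERCaMP MJH297 cells at 1000 per well, incubate 4 h, add compounds across an 11-point range, incubate 48 h at 37C, then add CellTiter-Glo and read luminescence.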

Results filed as inconclusive are left out. The source made the active and inactive calls. The call rests on the fitted dose curve; in most records, active means well fitted curve in the direction sought with a large enough effect; inconclusive means small, poorly fitted or top-dose-only effect, or another doubt; inactive means no such curve, though single readings can be large; an effect the other way counts as inactive or inconclusive.

Chain of Luciferin 4-monooxygenase (Photinus pyralis) (P08659 whole entry, looked up): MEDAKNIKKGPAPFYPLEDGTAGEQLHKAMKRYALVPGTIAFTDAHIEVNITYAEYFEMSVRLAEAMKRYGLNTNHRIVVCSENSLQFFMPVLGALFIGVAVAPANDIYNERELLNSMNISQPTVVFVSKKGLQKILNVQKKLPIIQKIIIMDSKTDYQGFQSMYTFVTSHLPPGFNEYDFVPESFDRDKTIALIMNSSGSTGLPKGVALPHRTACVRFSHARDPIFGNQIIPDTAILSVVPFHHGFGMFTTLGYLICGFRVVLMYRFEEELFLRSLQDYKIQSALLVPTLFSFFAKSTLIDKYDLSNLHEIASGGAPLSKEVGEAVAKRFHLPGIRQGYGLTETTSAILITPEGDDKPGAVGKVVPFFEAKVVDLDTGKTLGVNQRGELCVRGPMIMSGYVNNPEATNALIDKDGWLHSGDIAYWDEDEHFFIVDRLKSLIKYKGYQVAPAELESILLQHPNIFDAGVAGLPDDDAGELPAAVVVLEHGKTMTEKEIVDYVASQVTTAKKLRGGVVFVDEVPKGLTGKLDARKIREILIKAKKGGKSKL
Chain of Nuclear receptor subfamily 1 group I member 3 (Homo sapiens) (Q14994 whole entry, looked up): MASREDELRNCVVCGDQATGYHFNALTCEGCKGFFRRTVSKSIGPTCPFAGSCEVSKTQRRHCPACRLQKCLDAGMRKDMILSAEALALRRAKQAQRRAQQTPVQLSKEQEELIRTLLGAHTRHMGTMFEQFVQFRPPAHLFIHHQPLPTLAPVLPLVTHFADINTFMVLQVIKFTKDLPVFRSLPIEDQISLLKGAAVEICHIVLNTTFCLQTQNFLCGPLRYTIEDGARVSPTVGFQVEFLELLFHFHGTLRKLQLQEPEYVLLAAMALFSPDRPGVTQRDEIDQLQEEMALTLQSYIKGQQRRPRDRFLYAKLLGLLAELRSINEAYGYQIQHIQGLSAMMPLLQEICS

For the compound `COC(=O)[C@@]12Oc3cccc(O)c3C(O)=C1C(=O)C[C@H](C)[C@H]2O`, the call in experiment [1], in [15], in experiment [18] and in [19] was inactive. For the same compound, the Potency result in experiment [2], in experiment [3], in experiment [4], in [5], in experiment [6] and in experiment [7] was “inactive” each time. For the same compound, the Potency entry in experiment [8], in experiment [9], in [10], in experiment [11], in experiment [12] and in experiment [13] was “inactive” in each case. In addition, the Potency entry in [14], in experiment [16], in experiment [17] and in [20] was “inactive” each time.

`COC1C(C)OC(OCC23C[C@@H]4[C@H](C)CC[C@H]4C4(C=O)CC2C=C(C(C)C)C34C(=O)O)[C@@H](O)[C@H]1O` (some centres undefined): the outcome in [1], in [15], in experiment [18] and in experiment [19] was inactive. Besides, the Potency result in experiment [2], in experiment [3], in experiment [4], in experiment [5], in experiment [6] and in experiment [7] was “inactive” each time. In addition, the Potency entry in experiment [8], in [9], in experiment [10], in [11], in [12] and in experiment [13] was “inactive” in each case. The Potency result in experiment [14], in experiment [16], in experiment [17] and in experiment [20] was “inactive” throughout.

On to `C=C(Cl)[C@](Cl)(CBr)CC[C@@H](Br)C(C)(C)Cl`, for which the outcome in experiment [1], in experiment [15] and in [18] was inactive. Further, the Potency result in [2], in experiment [3], in [4], in experiment [5], in experiment [6] and in experiment [8] was “inactive” in each case. The Potency result in [9], in [13], in experiment [14] and in experiment [20] was “inactive” each time. The Potency in experiment [7] was 20.9 µM (active); in experiment [10] it was 6.59 µM (active); in [11], 23.4 µM (active); in experiment [12], 4.18 µM (active); in experiment [16], 4.86 µM (active); in experiment [17], 4.85 µM (active).

Regarding `C[C@@]1(CCC(=O)Nc2c(O)ccc(C(=O)O)c2O)C(=O)C=C[C@]23C[C@H]4C[C@H](O[C@@]4(C)C2)C31` (some centres undefined), the result in experiment [1], in experiment [15], in experiment [18] and in experiment [19] was inactive. Also, the Potency result in [2], in experiment [3], in experiment [4], in [5], in [6] and in experiment [7] was “inactive” in each case. In addition, the Potency entry in experiment [8], in experiment [9], in experiment [10], in experiment [11], in [12] and in experiment [13] was “inactive” each time. In addition, the Potency result in experiment [14], in experiment [16], in experiment [17] and in experiment [20] was “inactive” each time.
